Source: PubChem BioAssay
Entries with a potency or affinity are not part of this list. Active and inactive are the calls of the source. No cut-off is given here; in the data, nearly all actives have IC50 up to about 0.91 µM.

What follows are compounds tested against Calcium-dependent protein kinase 4 (Plasmodium falciparum (isolate 3D7)) (UniProt Q8IBS5) (assay: PfCDPK4 kinase inhibitors, biochemical, TCAMS library (AID 1159588)). Details: recombinant PfCDPK4, Kinase-Glo ATP depletion luminescence.
Sequence of Calcium-dependent protein kinase 4 (Plasmodium falciparum (isolate 3D7)) (Q8IBS5 whole entry, looked up): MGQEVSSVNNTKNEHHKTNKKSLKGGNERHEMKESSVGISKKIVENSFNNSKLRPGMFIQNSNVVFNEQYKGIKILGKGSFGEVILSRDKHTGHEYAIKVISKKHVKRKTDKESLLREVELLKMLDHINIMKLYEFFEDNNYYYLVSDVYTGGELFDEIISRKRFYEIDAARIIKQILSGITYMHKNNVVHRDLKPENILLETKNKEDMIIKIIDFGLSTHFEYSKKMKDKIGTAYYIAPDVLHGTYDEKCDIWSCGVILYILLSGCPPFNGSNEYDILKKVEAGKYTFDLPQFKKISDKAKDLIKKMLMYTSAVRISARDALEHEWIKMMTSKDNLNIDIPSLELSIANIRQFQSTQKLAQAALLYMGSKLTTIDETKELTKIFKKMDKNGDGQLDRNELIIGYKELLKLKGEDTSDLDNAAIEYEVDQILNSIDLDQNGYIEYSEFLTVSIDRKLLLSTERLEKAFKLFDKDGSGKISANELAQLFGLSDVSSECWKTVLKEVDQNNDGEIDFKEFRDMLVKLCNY

outcome, inactive:
Cc1ccccc1N1CCN(c2ccc(C(=O)NC(C)C)cn2)CC1
COc1ccc2nccc([C@@H](O)CN3CCC(NC(=O)c4ccc(C5(C(F)(F)F)N=N5)cc4)CC3)c2c1
Cc1ccccc1C1CCN(C2CCC(NC(=O)/C=C/c3ccc(Cl)cc3)CC2)CC1 (stereo not given)
Cc1cccc2[nH]c(-c3ccc(-c4ccc(CN5CCCC(O)C5)cc4)s3)nc12 (stereo not given)
COc1cc(NC(=O)/C=C/c2cc(F)cc(F)c2F)cc(OCCN2CCC3(CC2)OCCO3)c1
Cc1ccccc1Cc1cccc(/N=C(\N)Nc2ccc(Cl)cc2)n1
CCCCCC(C)NC[C@@H](O)[C@H](Cc1ccccc1)NC(=O)c1cc(NCC)cc(N2CCCCS2(=O)=O)c1 (stereo not given in full)
O=[N+]([O-])c1ccc(C=NNc2nc(Nc3ccccc3)nc(Nc3ccccc3)n2)o1
CCNc1cc(C(=O)N[C@@H](Cc2cccc(Cl)c2)[C@H](O)CNC(C)CCCC(C)C)cc(N2CCCCS2(=O)=O)c1 (stereo not given in full)
CN(C)Cc1ccc(-c2ccc3ccnc(N)c3c2)cc1
O=C(Nc1ccc(N2CCNCC2)cc1)c1ccn2ncc(-c3cccc(Cl)c3)c2n1
COc1ccc(-c2ccc(NC(=O)c3cccc(Cl)c3)cc2)cc1CN1CCCN(C)CC1
CCC(C)c1ccc(-n2c(Nc3ccccc3)nc3cc(S(N)(=O)=O)ccc32)cc1 (stereo not given)
Cc1c(C(=O)Nc2cc(Sc3ccc(F)cc3)cc([N+](=O)[O-])c2)sc2ncn(Cc3cccc(F)c3)c(=O)c12
COc1ccc(N2CCN(CCCCNC(=O)c3ccc(NC(=O)c4ccc(Cl)cc4)cc3)CC2)c(C)c1
Nc1cc2c(C3CCN(CC4CCN(C(=O)/C=C/c5ccc(Cl)c(Cl)c5)CC4)CC3)c[nH]c2cn1
O=C(Nc1ccc(-c2ccc(-c3nc4ccc(C(F)(F)F)cc4[nH]3)s2)cc1)c1ccoc1
Cc1cccc(CN2CCC(CNC(=O)c3cc4c(-c5ccccc5F)nn(C)c4s3)CC2)c1
CCc1c(CCNC/C=C/C=C/CNCCc2ccc(OC)c(OC)c2CC)ccc(OC)c1OC
CC(C)C(C(=O)n1cc2c(ccc3nc(N)nc(N)c32)n1)C(C)C
Cc1cccc(Nc2nc3nonc3nc2Nc2cccc(Cl)c2Cl)c1C
COc1cccc(CCc2ccc(O)c3c2C[C@H]2C[C@H]4[C@H](N(C)C)C(=O)C(C(N)=O)=C(O)[C@@]4(O)C(=O)C2=C3O)c1
CCOC(=O)c1ccc(NC(=O)N(Cc2ccc(-c3ccc(CN4CCNCC4)cc3)cc2)Cc2cccnc2)cc1
COc1cc(NC(=O)/C=C/c2cc(F)cc(F)c2F)cc(OCCN2CCCCC2)c1
CC(C)Cn1c(N)cc(=O)n(C)c1=O
COc1ccc(-c2nc(NC(=O)Cc3ccc4c(c3)OCCO4)sc2C)cc1
COc1ccc(-c2nc3c(NCc4ccccc4)nccc3[nH]2)c(OC)c1
Cc1cccc(CN2CCC(C(=O)Nc3ccc(-c4nc5ccccc5[nH]4)cc3)CC2)n1
Cc1ccc(C2CCN(CCCCNC(=O)c3ccc(NC(=O)c4ccc(Cl)cc4)cc3)CC2)c(OCC(F)(F)F)c1
CN(C)CC1CCCN1Cc1ccccc1-c1cnn(C)c(=O)c1Oc1ccccc1F (stereo not given)
CC(C)(C)OC(=O)NCC(=O)N(Cc1ccccc1)Cc1ccccc1
COc1cc(C(=O)N2CCOC(CCN3CCC[C@H]3C(=O)Nc3ccccc3)(c3ccc(Cl)c(Cl)c3)C2)cc(OC)c1OC (stereo not given in full)
O=C(/C=C/c1ccc(Cl)c(Cl)c1)NCCCCCCN1CCCN(C(=O)Nc2ccc(F)c(Cl)c2)CC1
Cc1nc(NCc2ccccc2)cc(NCC(O)c2ccc(O)cc2)n1 (stereo not given)
Cc1nc(-c2ccc(-c3ccc(NC(=O)Nc4ccc(I)c(OCCN(C)C)c4)cc3)c(C)c2)no1
Nc1nc(N)c2c(ccc3c2ccn3CCCC2CCCNC2)n1 (stereo not given)
CCc1cn2c3c(cc(C(=O)N[C@@H](Cc4ccccc4)[C@H](O)CNC4CCOCC4)cc13)N(C)S(=O)(=O)C2
CNC(=O)/C=C/c1cc(NC(=O)Nc2cc(C)nc3c(F)cccc23)ccc1OC
CC(C)Cn1cc(C2CCN(CCN3CCC(CNC(=O)c4ccc(NC(=O)c5cc(Cl)cc(Cl)c5)cc4)CC3)CC2)c2ccccc21
O=C(NCCCNc1ccnc2cc(Cl)ccc12)c1ccccc1F
